An excerpt weighted towards active compounds, which were near 0.9% of everything screened.
TR SRC2 fluor cs = alters Texas Red total fluorescence, flagging assay interference; AID 1479; TRb/SRC2 Texas Red total fluorescence interference; 0.29% of 280,000 active; Potency, µM (titrated, usually from 106 µM), for inactives: at the highest dose fluorescence change, negative = quenching; active = well fitted curve in either direction with a large enough effect; inconclusive = small, poorly fitted or top-dose-only effect
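Human TRb ligand-binding domain at 0.6 uM with 20 nM Texas Red SRC2 peptide in Tris buffer containing 1 uM T3 and 5% DMSO, incubated with compound 5 h at ambient temperature. Total fluorescence (555/632 nm) calculated as parallel + 2 × perpendicular.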
APE1 inh = inhibitors of human APE1 endonuclease; recombinant APE1, TAMRA/BHQ-2 abasic DNA cleavage fluorescence; 0.35% of 350,000 active; Potency, µM (highest dose often 65.8 µM), for inactives: top-dose activity change, negative = inhibition, most hits filed as inhibitors; AID 2517; P27695;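 also: plate controls were vehicle for no effect and reference inhibitor for full effect; nearly all actives have a fitted effect of over 55% in size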
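Measures dequenching upon AP-site incision of a 5'-TAMRA/3'-BHQ-2 THF-containing duplex, 50 nM; human APE1 0.75 nM after 15 min room-temperature exposure to compound; kinetic three-point read at one-minute spacing.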
RECQ1 inh = inhibitors of human RECQ1 DNA helicase. P46063. RECQ1 DNA unwinding, red fluorescence kinetic read. Potency, µM (series often up to 57.3 µM), inactives show at the top dose activity, negative = inhibition, usual class: inhibitors. 0.54% of 240,000 active. AID 2549;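 also: plate controls were vehicle for no effect and no enzyme for full effect; nearly all actives have a fitted effect of over 30% in size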
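50 nM RECQ1T1 preincubated 15 min with compound in Tris pH 8.0 buffer with MgCl2, DTT, Tween-20 and 2.5 ug/ml poly(dI-dC); started with 200 nM TAMRA/BHQ-2 forked duplex and 2 mM ATP. Unwinding read as fluorescence (525/598 nm), two reads 2 h apart.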
GoLoco inh red = blocks human Gai1 binding to RGS12 GoLoco peptide, red readout; P63096; Gai1:RGS12 GoLoco peptide FP, rhodamine, 10 min; Potency, µM (doses to about 61.6 µM), for the others: at the top dose activity, negative = inhibition, hits mostly inhibitors; 0.44% of 230,000 active; active = well fitted inhibition curve with a large enough effect, not every such curve was filed as active; inactive = no such curve, though single readings can be large or run the other way; also: nearly all actives have a fitted effect of over 30% in size
TRb SRC2 PPI = inhibitors of human thyroid hormone receptor beta-SRC2 interaction; TRbeta-SRC2 peptide binding, fluorescence polarization; receptor liganded with 1 µM T3; P10828; 0.065% of 280,000 active; Potency, µM (titrated, usually from 106 µM), without a hit: at the highest dose activity change, negative = inhibition, usual class: inhibitors;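 also: plate controls were bound peptide for no effect and peptide without receptor for full effect; nearly all actives have a fitted effect of over 50% in size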
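Fluorescence polarization of 20 nM Texas Red SRC2 peptide (20-aa NR interaction domain) bound to 0.6 uM human TRb ligand-binding domain, with 1 uM T3, after 5 hr at ambient temperature; inhibition seen as decreased polarization.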
BLM helicase inh = inhibitors of human Bloom syndrome helicase BLM. P54132. recombinant BLM DNA unwinding, fluorescence dequenching. Potency, µM (highest dose often 56.1 µM), inactives show at the highest dose activity change, negative = inhibition, actives largely listed as inhibitors. 0.2% of 350,000 active;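 also: plate controls were vehicle for no effect and no enzyme for full effect; nearly all actives have a fitted effect of over 35% in size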
Target sequence (P54132 whole entry, looked up): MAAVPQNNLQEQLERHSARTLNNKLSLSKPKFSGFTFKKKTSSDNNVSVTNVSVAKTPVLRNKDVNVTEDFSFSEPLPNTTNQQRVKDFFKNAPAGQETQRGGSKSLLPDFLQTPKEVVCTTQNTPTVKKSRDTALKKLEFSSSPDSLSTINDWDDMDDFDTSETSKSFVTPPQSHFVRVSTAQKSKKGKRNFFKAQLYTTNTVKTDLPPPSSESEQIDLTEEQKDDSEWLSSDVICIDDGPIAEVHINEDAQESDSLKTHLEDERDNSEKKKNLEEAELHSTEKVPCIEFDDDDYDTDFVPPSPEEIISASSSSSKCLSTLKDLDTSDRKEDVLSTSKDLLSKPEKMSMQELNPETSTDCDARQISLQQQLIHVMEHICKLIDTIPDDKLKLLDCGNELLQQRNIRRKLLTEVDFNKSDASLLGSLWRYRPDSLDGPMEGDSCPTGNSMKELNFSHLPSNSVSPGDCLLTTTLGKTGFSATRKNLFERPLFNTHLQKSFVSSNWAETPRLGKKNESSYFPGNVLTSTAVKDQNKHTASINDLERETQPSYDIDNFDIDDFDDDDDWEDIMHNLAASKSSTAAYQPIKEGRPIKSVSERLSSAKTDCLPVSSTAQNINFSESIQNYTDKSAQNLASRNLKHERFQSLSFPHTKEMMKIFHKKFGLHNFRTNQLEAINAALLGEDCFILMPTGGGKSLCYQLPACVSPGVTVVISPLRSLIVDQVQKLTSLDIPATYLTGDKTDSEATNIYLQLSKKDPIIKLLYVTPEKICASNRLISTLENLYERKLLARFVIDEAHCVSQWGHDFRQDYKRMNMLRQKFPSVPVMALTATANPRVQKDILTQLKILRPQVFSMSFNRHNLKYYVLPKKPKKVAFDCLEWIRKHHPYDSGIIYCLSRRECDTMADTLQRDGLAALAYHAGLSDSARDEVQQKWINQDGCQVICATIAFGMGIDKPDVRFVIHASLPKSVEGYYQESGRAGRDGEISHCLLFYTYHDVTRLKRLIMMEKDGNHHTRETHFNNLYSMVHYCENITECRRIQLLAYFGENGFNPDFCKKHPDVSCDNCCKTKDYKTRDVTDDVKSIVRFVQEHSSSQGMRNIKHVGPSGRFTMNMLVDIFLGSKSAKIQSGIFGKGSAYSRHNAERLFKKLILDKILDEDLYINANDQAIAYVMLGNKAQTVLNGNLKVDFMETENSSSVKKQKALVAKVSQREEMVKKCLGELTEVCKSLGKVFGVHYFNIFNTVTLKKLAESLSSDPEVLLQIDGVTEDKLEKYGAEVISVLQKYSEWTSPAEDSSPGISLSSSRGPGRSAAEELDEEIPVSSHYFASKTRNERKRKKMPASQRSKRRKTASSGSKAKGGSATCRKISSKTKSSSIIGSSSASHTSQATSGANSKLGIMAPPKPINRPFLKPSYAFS
* = called active by the depositor; [ ] = dose if it differs, or a comment. Unless noted, calls follow the shape of the dose curve; as a rule, active = well fitted curve in the direction sought with a large enough effect; inconclusive = small, poorly fitted or top-dose-only effect, or another doubt; inactive = no such curve, though single readings can be large; an effect the other way counts as inactive or inconclusive. Unless noted, % is scaled to controls: 0 for no effect and ±100 for the full control effect; potency is read from the fitted curve at half-maximal effect.

Results for CCN1C(=O)C(Cc2nc3ccccc3c(=O)n2-c2ccccc2)c2cc(Br)ccc21 (stereo unspecified) ?
TR SRC2 fluor cs: -0.8%; TRb SRC2 PPI: 3.0%; BLM helicase inh: -6.9%

How did O=Nc1c(-c2c(O)[nH]c3cc(Br)ccc23)[nH]c2ccccc12 do in these assays?
TR SRC2 fluor cs: -3.9%; APE1 inh: -10.5%; RECQ1 inh: 28.2µM*; GoLoco inh red: 138.0%; TRb SRC2 PPI: 7.6%; BLM helicase inh: -16.0%

How did N#Cc1cccc(NC(=O)CSc2ccc3c4c(cccc24)C(=O)c2ccccc2-3)c1 do in these assays?
TR SRC2 fluor cs: 1.7%; APE1 inh: -0.4%; RECQ1 inh: -6.3%; GoLoco inh red: 11.2µM*; TRb SRC2 PPI: 10.2%; BLM helicase inh: 0.8%

Results for CC[n+]1c(C)sc2c3ccsc3ccc21 ?
TR SRC2 fluor cs: -0.7%; APE1 inh: 0.3%; RECQ1 inh: -13.8%; GoLoco inh red: 39.7%; TRb SRC2 PPI: 0.1%; BLM helicase inh: -1.4%

What do the screens show for `N#Cc1c(NC(=O)CCC(=O)O)ccc2ccccc12`?
GoLoco inh red: -2.9%[14.2 µM]

Results for O=C(Cc1cccs1)N/N=C/C=C/c1ccco1 ?
TR SRC2 fluor cs: -2.9%; APE1 inh: 15.7%; RECQ1 inh: 1.3%; GoLoco inh red: 80.3%; TRb SRC2 PPI: -7.6%; BLM helicase inh: 25.1µM*

Results for N#Cc1cccc(NC(=O)C2CCN(S(=O)(=O)c3ccc4[nH]c(=O)ccc4c3)CC2)c1 ?
TR SRC2 fluor cs: 2.4%; TRb SRC2 PPI: 0.2%; BLM helicase inh: -5.6%

How did Cc1ccc(CNc2ccc(N3CCN(C)CC3)cc2)cc1 do in these assays?
APE1 inh: 19.0%

What do the screens show for `O=C(c1ccccc1)N1CCCc2ccccc21`?
TR SRC2 fluor cs: -0.6%; APE1 inh: -1.3%; RECQ1 inh: 1.7%; GoLoco inh red: 0.5%; TRb SRC2 PPI: -4.0%; BLM helicase inh: -4.0%

How did O=C(O)c1cc(-c2ccc(/C=C3\NC(=O)N(c4ccc(Cl)cc4)C3=O)o2)ccc1Cl do in these assays?
TR SRC2 fluor cs: -1.0%; APE1 inh: 25.1µM*; RECQ1 inh: inconclusive; GoLoco inh red: 9.1%; TRb SRC2 PPI: -1.5%; BLM helicase inh: 52.2%

What do the screens show for `COc1ccc(N(CC(=O)N2CCN(c3ccccc3F)CC2)S(=O)(=O)c2c(C)noc2C)cc1`?
TR SRC2 fluor cs: -2.4%; APE1 inh: 16.8%; TRb SRC2 PPI: -6.2%; BLM helicase inh: -2.1%

What do the screens show for `CCCCc1ccc(C2C(C#N)=C(N)SC(N)=C2C#N)s1`?
TR SRC2 fluor cs: -1.5%; APE1 inh: 13.0%; RECQ1 inh: 22.4µM*; GoLoco inh red: 198.9%; TRb SRC2 PPI: 4.8%; BLM helicase inh: -21.0%

Results for C[N+]1(NCC[N@@+]2(C)CCc3ccccc3C2)CCCCC1 ?
GoLoco inh red: 0.2%[14.2 µM]

How did CC1CC1c1ccc(/C=C(\C#N)C(=O)Nc2cc(Cl)ccc2Cl)o1 (stereo unspecified) do in these assays?
TR SRC2 fluor cs: -8.5%; APE1 inh: -3.4%; RECQ1 inh: 3.3%; GoLoco inh red: -123.1%; TRb SRC2 PPI: 6.0%; BLM helicase inh: -3.0%

What do the screens show for `CS(=O)(=O)N(CC(=O)NCCc1ccccc1)c1cc(C(F)(F)F)ccc1Cl`?
TR SRC2 fluor cs: -3.7%; TRb SRC2 PPI: 7.0%; BLM helicase inh: -3.0%

Results for Cc1ccc(C(=O)NN2C(=O)/C(=C/c3cn(C)c4ccccc34)SC2=S)cc1 ?
TR SRC2 fluor cs: -7.3%; APE1 inh: 7.1%; RECQ1 inh: inactive; GoLoco inh red: 22.4µM*; TRb SRC2 PPI: -9.8%; BLM helicase inh: -1.0%

How did COc1ccc(C2=CC(=O)C[C@H](c3ccc(OC)cc3)C2)cc1 do in these assays?
APE1 inh: 17.5%

What do the screens show for `COc1cc2c(cc1O)[C@@H](c1cc(O)c(O)c(OC)c1)[C@@](O)(C(=O)O)[C@@H](CO)[C@@H]2O`?
GoLoco inh red: -2.4%[14.2 µM]

What do the screens show for `COc1ccc(NC(=O)CSc2ccc3c4c(cccc24)C(=O)c2ccccc2-3)cc1`?
TR SRC2 fluor cs: -2.8%; APE1 inh: 4.5%; RECQ1 inh: -5.0%; GoLoco inh red: 19.3%; TRb SRC2 PPI: -0.5%; BLM helicase inh: -3.9%

What do the screens show for `Cc1ccc(CNC(=O)CSc2ncc(S(=O)(=O)c3ccc(Br)cc3)c(=O)[nH]2)cc1`?
TR SRC2 fluor cs: 0.398µM*[quencher]; TRb SRC2 PPI: -27.0%[53 µM]; BLM helicase inh: -10.4%

What do the screens show for `COc1cc(C2c3c(oc4ccccc4c3=O)C(=O)N2c2ccccn2)cc(OC)c1OC` (stereo unspecified)?
TR SRC2 fluor cs: 0.0398µM*[quencher]; TRb SRC2 PPI: -10.2%; BLM helicase inh: -0.4%

Results for COC(=O)NC(/C(C(=O)OC)=C(\C)NCc1ccccc1)c1ccc2ccccc2c1 (stereo unspecified) ?
TR SRC2 fluor cs: -0.8%[11.2 µM]; APE1 inh: -2.1%[12.4 µM]; RECQ1 inh: -2.7%[11.5 µM]; TRb SRC2 PPI: 3.3%[11.2 µM]; BLM helicase inh: -10.8%[12.4 µM]

Results for CC1(C)c2ccccc2N2CC(=O)N(CC(N)=O)C21C (stereo unspecified) ?
TR SRC2 fluor cs: 50.1µM*[fluorescent]; APE1 inh: inconclusive; RECQ1 inh: 31.6µM*; GoLoco inh red: 162.3%; TRb SRC2 PPI: inconclusive; BLM helicase inh: -12.5%

How did Cc1ccc(S(=O)(=O)C(I)I)cc1 do in these assays?
TR SRC2 fluor cs: -10.1%[201 µM]; TRb SRC2 PPI: -3.3%[201 µM]

Results for COc1cc(CC(=O)Nc2ccc(S(=O)(=O)N(C)C)cc2)cc(OC)c1OC ?
TR SRC2 fluor cs: 5.9%; APE1 inh: 3.0%; RECQ1 inh: -2.7%; GoLoco inh red: 7.94µM*; TRb SRC2 PPI: -25.2%; BLM helicase inh: -2.0%

Results for COc1ccc(-c2nn(-c3ccccc3)cc2/C=C2/SC(=S)N(CCC(=O)O)C2=O)cc1 ?
APE1 inh: 16.8µM*; BLM helicase inh: -2.2%

What do the screens show for `C/C(N)=C(/C#N)C(=O)COC(=O)c1cc(-c2ccc(Br)cc2)nc2ccccc12`?
TR SRC2 fluor cs: 22.4µM*[quencher]; APE1 inh: 4.4%; RECQ1 inh: -7.1%; GoLoco inh red: -17.1%; TRb SRC2 PPI: -10.9%[53 µM]; BLM helicase inh: -9.0%

Compound activity from PubChem BioAssay.
